This passage reports growth inhibition results from PubChem BioAssay (NCI).

Structures are written as SMILES. This is part of a sample that, as a whole, favours compounds with a hit. Of some 79,000 tested, about 15% had one in any assay. Values without a mark were called inactive. Calls of active or inactive are those of the source. Rule as the data show it: active = growth inhibition above about 70%; inactive = the rest.

Test [1] is described as follows: NCI Yeast Anticancer Drug Screen. Data for the rad50 strain (AID 155).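 Also: 0% = growth of vehicle-only cultures of the same strain.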 To be noted: S. cerevisiae rad50 strain growth inhibition, hits give high values. In outline: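 A DNA repair-deficient yeast mutant serves as the test organism; compound-induced growth inhibition is calculated against vehicle-treated cells.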
Test [2] is described as follows: NCI Yeast Anticancer Drug Screen. Data for the mec2-1 strain (AID 157). To be noted: S. cerevisiae mec2-1 strain, hits give high values. In outline: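 Readout is yeast growth inhibition, normalised to vehicle-treated controls, in the mec2-1 strain exposed to compound.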
A short description of test [3]: NCI Yeast Anticancer Drug Screen. Data for the sgs1 mgt1 strain (AID 161).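 Also: 0% = growth of cultures given vehicle only.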 The following applies: S. cerevisiae sgs1 mgt1 strain, hits give high values. The method in brief:
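Percent growth inhibition was derived by comparing compound-exposed mutant yeast with vehicle-exposed cultures. The strain carries alterations in DNA damage repair.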

Test [4] in a line: NCI Yeast Anticancer Drug Screen. Data for the cln2 rad14 strain (AID 165).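 Also: 0% = growth equal to vehicle treated cultures.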 To be noted: S. cerevisiae cln2 rad14 strain, hits give high values. The method in brief: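 Relative to vehicle controls, growth inhibition of compound-treated cln2 rad14 yeast was recorded.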
Test [5] is described as follows: NCI Yeast Anticancer Drug Screen. Data for the bub3 strain (AID 167). To be noted: S. cerevisiae bub3 mutant strain, hits give high values. In outline: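 Inhibition values come from growth of compound-treated mutant yeast normalised to vehicle-treated controls.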
Test [6] is described as follows: NCI Yeast Anticancer Drug Screen. Data for the mlh1 rad18 strain (AID 175). To be noted: S. cerevisiae mlh1 rad18 strain growth inhibition, hits give high values. In outline: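 Test agents were incubated with a yeast strain of defined genotype (DNA damage repair defect). Inhibition of growth was derived by comparison with vehicle-exposed cultures.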
The mark [7] stands for this setting: at 5.0 µM (retest, dose inferred, filed as 0.5).
The mark [8] stands for this setting: at 50.0 µM (retest, dose inferred, filed as 5.0).

As for `CCC(=O)N1c2ccccc2CC1c1c[nH]c2ccccc12` (stereo not given), the growth inhibition in test [1] (setting [7]) is -4%; in test [1] (setting [8]) it was 98% (active); in test [1] (at 50.0 µM) it was 95.2% (active); in test [2] (setting [7]), -10%; in test [2] (setting [8]), 98% (active); in test [2] (at 50.0 µM) it was 30.8%. Further, the growth inhibition in test [3] (setting [7]) is -3%; in test [3] (setting [8]) it was 98% (active); in test [3] (at 50.0 µM), 77.4% (active); in test [4] (setting [7]) it was -56%; in test [4] (setting [8]), 99% (active); in test [4] (at 50.0 µM), 74.5% (active). In addition, the growth inhibition in test [5] (setting [7]) was -10%; in test [5] (setting [8]), 78% (active); in test [5] (at 50.0 µM), 8.15%; in test [6] (setting [7]), 1%; in test [6] (setting [8]), 98% (active); in test [6] (at 50.0 µM), 93.3% (active).
Take `CSc1nc(SC)c2cnn(Cc3ccccc3)c2n1`: the growth inhibition in test [1] (setting [7]) was -16%; in test [1] (setting [8]) it was 21%; in test [1] (at 50.0 µM), -7.1%; in test [2] (setting [7]), -1%; in test [2] (setting [8]), -15%; in test [2] (at 50.0 µM) it was 4.9%. Further, the growth inhibition in test [3] (setting [7]) is -15%; in test [3] (setting [8]) it was 25%; in test [3] (at 50.0 µM), 9.7%; in test [4] (setting [7]), -11%; in test [4] (setting [8]) it was -4%; in test [4] (at 50.0 µM) it was 2.35%. In addition, the growth inhibition is -8% in test [5] (setting [7]); 18% in test [5] (setting [8]); 1.3% in test [5] (at 50.0 µM); 18% in test [6] (setting [7]); 7% in test [6] (setting [8]); 16.9% in test [6] (at 50.0 µM).
Turning to `Nc1n[n+](-c2ccccc2)no1`, the growth inhibition in test [1] (setting [7]) was 34%; in test [1] (setting [8]), 81% (active); in test [1] (at 50.0 µM), 61%; in test [2] (setting [7]), 16%; in test [2] (setting [8]) it was 46%; in test [2] (at 50.0 µM) it was 33.4%. Further, the growth inhibition was 24% in test [3] (setting [7]); 60% in test [3] (setting [8]); 56.6% in test [3] (at 50.0 µM); 45% in test [4] (setting [7]); 59% in test [4] (setting [8]); 23% in test [4] (at 50.0 µM). For the same molecule, the growth inhibition in test [5] (setting [7]) was 43%; in test [5] (setting [8]) it was 59%; in test [5] (at 50.0 µM), 45.2%; in test [6] (setting [7]), 31%; in test [6] (setting [8]) it was 68%; in test [6] (at 50.0 µM), 70.6% (active).
Regarding `Cc1occc1C(=S)Nc1ccc(Cl)c(C(=O)OCC(C)C)c1`, the growth inhibition is 28% in test [1] (setting [7]); 59% in test [1] (setting [8]); 61.3% in test [1] (at 50.0 µM); 19% in test [2] (setting [7]); 45% in test [2] (setting [8]); 55.1% in test [2] (at 50.0 µM). Moreover, the growth inhibition in test [3] (setting [7]) was 34%; in test [3] (setting [8]) it was 71% (active); in test [3] (at 50.0 µM) it was 58.8%; in test [4] (setting [7]), 25%; in test [4] (setting [8]), 71% (active); in test [4] (at 50.0 µM), 57.6%. Moreover, the growth inhibition in test [5] (setting [7]) is 30%; in test [5] (setting [8]), 78% (active); in test [5] (at 50.0 µM), 57.1%; in test [6] (setting [7]), 33%; in test [6] (setting [8]), 73% (active); in test [6] (at 50.0 µM), 41.3%.
Take `C=C(CCC(C)C1CCC2(C)C3=C(CC(O)C12C)C1(C)CCC(O)C(C)(C)C1CC3)C(C)C(=O)O` (stereo not given): the growth inhibition is 11% in test [1] (setting [7]); 88% (active) in test [1] (setting [8]); 84.1% (active) in test [1] (at 50.0 µM); 15% in test [2] (setting [7]); 91% (active) in test [2] (setting [8]); 83% (active) in test [2] (at 50.0 µM). In addition, the growth inhibition in test [3] (setting [7]) was 20%; in test [3] (setting [8]), 90% (active); in test [3] (at 50.0 µM), 84.8% (active); in test [4] (setting [7]), 40%; in test [4] (setting [8]) it was 96% (active); in test [4] (at 50.0 µM), 87.3% (active). Also, the growth inhibition was 29% in test [5] (setting [7]); 94% (active) in test [5] (setting [8]); 80.9% (active) in test [5] (at 50.0 µM); 30% in test [6] (setting [7]); 95% (active) in test [6] (setting [8]); 82.7% (active) in test [6] (at 50.0 µM).
For `C=C1C[C@@]2(OC)OCC[C@H]3C(C)=CCC(C1=O)[C@]32C(=O)OC` (stereo not given in full), the growth inhibition in test [1] (setting [7]) is 12%; in test [1] (setting [8]), 96% (active); in test [1] (at 50.0 µM) it was 98.5% (active); in test [2] (setting [7]), 15%; in test [2] (setting [8]), 98% (active); in test [2] (at 50.0 µM), 92.7% (active). For the same molecule, the growth inhibition in test [3] (setting [7]) was 15%; in test [3] (setting [8]), 98% (active); in test [3] (at 50.0 µM), 99.1% (active); in test [4] (setting [7]) it was 6%; in test [4] (setting [8]), 93% (active); in test [4] (at 50.0 µM), 96.8% (active). For the same molecule, the growth inhibition in test [5] (setting [7]) was -5%; in test [5] (setting [8]), 98% (active); in test [5] (at 50.0 µM), 98.7% (active); in test [6] (setting [7]), 4%; in test [6] (setting [8]), 97% (active); in test [6] (at 50.0 µM), 99% (active).
For `NC(=Nc1cc2ccccc2c2ccccc12)/N=C(/N)Nc1cc2ccccc2c2ccccc12`, the growth inhibition in test [1] (setting [7]) was 99% (active); in test [1] (setting [8]), 97% (active); in test [1] (at 50.0 µM) it was 60.6%; in test [2] (setting [7]), 100% (active); in test [2] (setting [8]), 99% (active); in test [2] (at 50.0 µM), 56.2%. Moreover, the growth inhibition was 99% (active) in test [3] (setting [7]); 98% (active) in test [3] (setting [8]); 51.1% in test [3] (at 50.0 µM); 99% (active) in test [4] (setting [7]); 98% (active) in test [4] (setting [8]); 50.8% in test [4] (at 50.0 µM). Besides, the growth inhibition is 99% (active) in test [5] (setting [7]); 98% (active) in test [5] (setting [8]); 60% in test [5] (at 50.0 µM); 99% (active) in test [6] (setting [7]); 98% (active) in test [6] (setting [8]); 51.7% in test [6] (at 50.0 µM).
On to `O=C1CCCCCC1Cc1cc(O)c(CC2CCCCCC2=O)cc1O` (stereo not given), for which the growth inhibition is 10% in test [1] (setting [7]); 54% in test [1] (setting [8]); 91.8% (active) in test [1] (at 50.0 µM); 8% in test [2] (setting [7]); 34% in test [2] (setting [8]); 80.2% (active) in test [2] (at 50.0 µM). The growth inhibition in test [3] (setting [7]) is 12%; in test [3] (setting [8]) it was 82% (active); in test [3] (at 50.0 µM) it was 86.5% (active); in test [4] (setting [7]), -6%; in test [4] (setting [8]), 32%; in test [4] (at 50.0 µM) it was 11.2%. Further, the growth inhibition in test [5] (setting [7]) is -3%; in test [5] (setting [8]), 33%; in test [5] (at 50.0 µM), 64.2%; in test [6] (setting [7]), 8%; in test [6] (setting [8]) it was 88% (active); in test [6] (at 50.0 µM) it was 35.2%.
Turning to `CCCCCCCCC(C)c1ccccc1O` (stereo not given), the growth inhibition was -150% in test [1] (setting [7]); 96% (active) in test [1] (setting [8]); 99.7% (active) in test [1] (at 50.0 µM); -53% in test [2] (setting [7]); 98% (active) in test [2] (setting [8]); 99.7% (active) in test [2] (at 50.0 µM). The growth inhibition in test [3] (setting [7]) was -68%; in test [3] (setting [8]), 96% (active); in test [3] (at 50.0 µM), 99.4% (active); in test [4] (setting [7]), -62%; in test [4] (setting [8]) it was 97% (active); in test [4] (at 50.0 µM) it was 99.4% (active). Further, the growth inhibition in test [5] (setting [7]) was -56%; in test [5] (setting [8]), 96% (active); in test [5] (at 50.0 µM), 99.5% (active); in test [6] (setting [7]) it was -151%; in test [6] (setting [8]) it was 97% (active); in test [6] (at 50.0 µM), 99.4% (active).
Take `N#CC1Oc2ccccc2N1C(=O)c1ccccc1` (stereo not given): the growth inhibition in test [1] (setting [7]) was 2%; in test [1] (setting [8]), 12%; in test [1] (at 50.0 µM), 33%; in test [2] (setting [7]), 0%; in test [2] (setting [8]), 7%; in test [2] (at 50.0 µM), 54.1%. The growth inhibition is -3% in test [3] (setting [7]); -4% in test [3] (setting [8]); 36% in test [3] (at 50.0 µM); -6% in test [4] (setting [7]); 0% in test [4] (setting [8]); -0.55% in test [4] (at 50.0 µM). The growth inhibition in test [5] (setting [7]) is -8%; in test [5] (setting [8]), 48%; in test [5] (at 50.0 µM) it was 77.3% (active); in test [6] (setting [7]) it was 2%; in test [6] (setting [8]), 4%; in test [6] (at 50.0 µM) it was 64.3%.
